Assay results published in PubChem BioAssay.
Active and inactive are the calls of the source. Unless noted, no rule for the calls is given here.

Experiments:
[1] = system: Wnt5a (protein binding on small-molecule microarray); assay: small molecules binding Wnt5a protein – biophysical, small-molecule microarray, 635/667 nm fluorescence, primary screen (AID 1142); details: 635 nm fluorescence, higher = more signal;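 also: fluorescence read at 667 nm with signal to noise per printed feature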
[2] = ATP-based viability of Huh7 replicon cells – cell-based, CellTiter-Glo luminescence, basal, 48 h, cytotoxicity control for HCV replication inhibitor project, primary screen (AID 1143); details: higher = more signal, called active from +8 up or from −8 down;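 also: Huh7 hepatoma cells carrying a hepatitis C replication reporter with no stimulus; test concentration not given here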
[3] = Pseudomonas biofilm growth suppression – PAO1 strain, BacTiter-Glo luminescence, LB-PBS, primary screen (AID 1144); details: P. aeruginosa PAO1 biofilm, 12 h, higher = more signal
[4] = basal CRE-LacZ reporter activity in PC12 – cell-based, unstimulated, primary screen (AID 1145); details: no forskolin, luminescence, 4.5 h, higher = more signal, called active from +8 up or from −8 down
[5] = forskolin-driven CRE-LacZ activity in PC12 – cell-based, CRE-LacZ reporter, forskolin-stimulated, primary screen (AID 1146); details: luminescence, 4.5 h, higher = more signal, called active from +8 up or from −8 down;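 also: PC12 cells with 6xCRE LacZ reporter stimulated by forskolin 10 µM; beta-galactosidase reporter signal reflecting CREB driven transcription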
[6] = target: Streptavidin (Streptomyces avidinii) (UniProt P22629); assay: compounds binding control protein streptavidin – biophysical, small-molecule microarray, 635/667 nm fluorescence, artefact control for SMM compound annotation, primary screen (AID 1147); details: higher = more signal;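 also: signal reflects streptavidin binding to arrayed compounds as a control protein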
[7] = probe aInhba binding on compound microarray – biochemical, small-molecule microarray, 635/667 nm fluorescence, primary screen (AID 1148); details: higher = more signal;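 also: score merges 667nm spot fluorescence with signal-to-noise for antibody binding to printed compounds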
[8] = target: Torsin-1A (Homo sapiens) (UniProt O14656); assay: TOR1A wild-type binding on microarray – cell lysate, small-molecule microarray, lysate, 635/667 nm, primary screen (AID 1149); details: COS7 hTOR1A-WT lysate, 635 nm fluorescence, higher = more signal
[9] = target: Torsin-1A (Homo sapiens) (UniProt O14656); assay: torsin A mutant lysate binding on microarrays – cell lysate, small-molecule microarray, COS7 lysate, 635/667 nm fluorescence, primary screen (AID 1150); details: COS7 hTOR1A mutant lysate, 635 nm fluorescence, higher = more signal;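 also: score pools 667 nm emission and signal to noise measuring lysate protein binding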
[10] = system: Sonic hedgehog protein (Shh); assay: Sonic hedgehog microarray binding compounds – biochemical, small-molecule microarray, 635/667 nm fluorescence, primary screen (AID 1151); details: 635 nm fluorescence, higher = more signal;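 also: Shh protein binding to compounds spotted on small-molecule microarray slides; score combines spot fluorescence intensity with signal-to-noise across triplicate slides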
[11] = optical density shifts of acrAB sulA E. coli – strain DRC41, OD650, 48 h, E. coli filamentation inducer project, primary screen (AID 1152); details: higher = more signal, called active from +8 up or from −8 down;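 also: E. coli MC1000 strain DRC41 lacking acrAB efflux pump and sulA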
[12] = probe aLefty1 binding on compound microarray – biochemical, small-molecule microarray, 635/667 nm fluorescence, primary screen (AID 1153); details: higher = more signal;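 also: score merges spot fluorescence with signal-to-noise ratio from the scanned slide images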
[13] = plasmodial surface anion channel blockers, osmotic lysis – cell-based, P. falciparum Indochina, OD700, 1 h, primary screen (AID 1154); details: P. falciparum Indochina infected RBC osmotic lysis, higher = more signal, called active from +8 up or from −8 down
[14] = plasmodial surface anion channel blockers, osmotic lysis – cell-based, P. falciparum Indochina, OD700, 2 h, primary screen (AID 1155);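 also: lysis reports solute entry through the parasite surface anion channel PSAC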; details: P. falciparum Indochina infected erythrocytes, higher = more signal, called active from +8 up or from −8 down
[15] = changes in parasitized red cell lysis, either direction – P. falciparum Indochina, OD700, 3 h, PSAC antagonist project, primary screen (AID 1156); details: P. falciparum-infected erythrocytes, osmotic lysis, higher = more signal, called active from +8 up or from −8 down
[16] = plasmodial surface anion channel blockers, osmotic lysis – cell-based, P. falciparum Indochina, OD700, 18 h, primary screen (AID 1157); details: P. falciparum Indochina infected erythrocytes, osmotic lysis OD700, 18 h; higher = more signal, called active from +8 up or from −8 down
[17] = S6 kinase pathway phospho-S6 level changes – cell-based, A549, cytoblot, luminescence, serum-stimulated, primary screen (AID 1158); details: 5 h, higher = more signal;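 also: serum-stimulated A549 lung adenocarcinoma cells; signal is phosphorylated S6 detected by cytoblot immunostaining with HRP secondary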
[18] = target: NADPH oxidase 2 (Homo sapiens) (UniProt P04839); assay: compounds shifting NOX2 Amplex Red fluorescence – cell-based, HEK293-NOX2, PMA-stimulated, NOX inhibitor project, primary screen (AID 1159); details: 45 min, higher = more signal, called active from +8 up or from −8 down; also: test concentration not given here
[19] = target: NADPH oxidase 4 (Homo sapiens) (UniProt Q9NPH5); assay: compounds shifting NOX4 Amplex Red fluorescence – cell-based, HEK293-NOX4, tetracycline-induced, NOX inhibitor project, primary screen (AID 1160); details: HEK293-NOX4, Amplex Red H2O2 fluorescence, 45 min; higher = more signal, called active from +8 up or from −8 down
[20] = target: NADPH oxidase 5 (Homo sapiens) (UniProt Q96PH1); assay: compounds shifting NOX5 Amplex Red fluorescence – cell-based, HEK293-NOX5, NOX inhibitor project, primary screen (AID 1161); details: HEK293-NOX5, ionomycin, 45 min, higher = more signal
Sequence of NADPH oxidase 5 (Homo sapiens) (Q96PH1 whole entry, looked up): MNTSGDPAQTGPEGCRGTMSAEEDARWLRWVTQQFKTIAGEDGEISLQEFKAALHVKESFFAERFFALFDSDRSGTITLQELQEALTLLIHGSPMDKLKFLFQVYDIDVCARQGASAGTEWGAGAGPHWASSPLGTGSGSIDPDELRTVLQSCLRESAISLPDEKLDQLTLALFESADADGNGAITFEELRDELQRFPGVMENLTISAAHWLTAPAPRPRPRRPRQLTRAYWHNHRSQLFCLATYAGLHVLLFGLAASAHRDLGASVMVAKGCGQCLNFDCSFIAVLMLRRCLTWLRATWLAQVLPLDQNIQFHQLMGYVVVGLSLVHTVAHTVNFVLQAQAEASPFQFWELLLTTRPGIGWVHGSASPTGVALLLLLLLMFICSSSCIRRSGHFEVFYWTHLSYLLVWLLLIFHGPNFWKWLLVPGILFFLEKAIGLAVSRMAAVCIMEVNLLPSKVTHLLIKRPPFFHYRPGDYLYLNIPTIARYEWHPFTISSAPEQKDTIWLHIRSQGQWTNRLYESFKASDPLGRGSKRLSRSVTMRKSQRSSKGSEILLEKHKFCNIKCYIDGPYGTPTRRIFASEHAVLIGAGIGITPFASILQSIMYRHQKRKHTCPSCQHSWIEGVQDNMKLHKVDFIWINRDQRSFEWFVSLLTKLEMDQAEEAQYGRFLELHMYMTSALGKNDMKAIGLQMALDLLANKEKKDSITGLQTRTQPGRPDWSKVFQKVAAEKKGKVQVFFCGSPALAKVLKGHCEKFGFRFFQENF

Sequence of NADPH oxidase 2 (Homo sapiens) (P04839 whole entry, looked up): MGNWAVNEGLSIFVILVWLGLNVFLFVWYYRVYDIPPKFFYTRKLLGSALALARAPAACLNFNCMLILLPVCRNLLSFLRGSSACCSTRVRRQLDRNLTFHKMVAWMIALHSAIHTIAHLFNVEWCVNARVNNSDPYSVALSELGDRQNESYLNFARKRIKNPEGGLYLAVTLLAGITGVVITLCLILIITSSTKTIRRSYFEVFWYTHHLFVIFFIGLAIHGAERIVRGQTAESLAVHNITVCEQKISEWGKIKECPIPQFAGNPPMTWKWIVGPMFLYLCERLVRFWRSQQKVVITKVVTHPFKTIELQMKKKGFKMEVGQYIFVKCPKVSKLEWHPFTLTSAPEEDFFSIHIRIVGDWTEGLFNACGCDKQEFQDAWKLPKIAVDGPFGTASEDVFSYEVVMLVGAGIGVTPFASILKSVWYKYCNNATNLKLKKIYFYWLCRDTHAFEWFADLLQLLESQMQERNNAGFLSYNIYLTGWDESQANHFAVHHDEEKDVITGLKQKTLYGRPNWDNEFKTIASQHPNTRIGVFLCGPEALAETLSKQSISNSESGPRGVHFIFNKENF
Sequence of NADPH oxidase 4 (Homo sapiens) (Q9NPH5 whole entry, looked up): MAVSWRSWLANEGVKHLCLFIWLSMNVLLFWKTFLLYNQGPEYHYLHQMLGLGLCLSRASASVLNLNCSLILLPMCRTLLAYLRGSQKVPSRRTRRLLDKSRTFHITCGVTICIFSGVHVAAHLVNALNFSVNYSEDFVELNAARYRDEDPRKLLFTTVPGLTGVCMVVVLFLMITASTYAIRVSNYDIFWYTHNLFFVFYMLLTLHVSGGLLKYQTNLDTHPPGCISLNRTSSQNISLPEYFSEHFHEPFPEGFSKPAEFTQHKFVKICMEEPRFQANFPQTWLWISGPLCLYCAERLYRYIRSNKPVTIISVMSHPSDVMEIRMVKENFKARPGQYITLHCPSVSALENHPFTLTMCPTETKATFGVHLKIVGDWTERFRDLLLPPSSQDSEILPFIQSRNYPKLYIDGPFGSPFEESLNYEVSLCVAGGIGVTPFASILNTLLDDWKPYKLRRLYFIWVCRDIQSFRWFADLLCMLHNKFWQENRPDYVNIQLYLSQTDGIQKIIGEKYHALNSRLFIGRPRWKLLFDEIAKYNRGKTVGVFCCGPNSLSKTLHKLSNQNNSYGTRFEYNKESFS
Sequence of Torsin-1A (Homo sapiens) (O14656 whole entry, looked up): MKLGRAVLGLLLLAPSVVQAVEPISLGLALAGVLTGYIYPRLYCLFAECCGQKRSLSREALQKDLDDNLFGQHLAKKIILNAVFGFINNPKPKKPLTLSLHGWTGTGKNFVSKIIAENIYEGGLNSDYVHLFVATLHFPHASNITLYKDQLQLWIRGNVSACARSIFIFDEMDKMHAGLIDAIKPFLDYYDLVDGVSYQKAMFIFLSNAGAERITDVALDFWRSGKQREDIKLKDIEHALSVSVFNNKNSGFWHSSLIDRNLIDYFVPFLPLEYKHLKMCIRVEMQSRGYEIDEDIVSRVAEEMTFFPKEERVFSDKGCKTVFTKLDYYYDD
Sequence of Streptavidin (Streptomyces avidinii) (P22629 whole entry, looked up): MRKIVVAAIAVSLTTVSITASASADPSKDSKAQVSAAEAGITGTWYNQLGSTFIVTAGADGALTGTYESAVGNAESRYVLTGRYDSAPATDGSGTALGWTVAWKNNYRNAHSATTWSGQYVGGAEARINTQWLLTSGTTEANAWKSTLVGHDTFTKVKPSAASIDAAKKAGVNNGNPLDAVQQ

SMILES | composite z-score [1] | z-score [2] | z-score [3] | z-score [4] | z-score [5] | composite z-score [6] | composite z-score [7] | composite z-score [8] | composite z-score [9] | composite z-score [10] | z-score [11] | composite z-score [12] | z-score [13] | z-score [14] | z-score [15] | z-score [16] | z-score [17] | z-score [18] | z-score [19] | z-score [20]
CCCCCN1CC=CC23O[C@@H]4/C=C\CCCOC(=O)C4[C@H]2C(=O)N(CCCO)[C@@H]3C1=O (stereo not given in full) | 0.132 | 0.37 (inactive) | -1.17 (inactive) | -0.619 (inactive) | -0.812 (inactive) | -0.413 | -0.233 | 2.02 | 2.27 | -0.163 | 2.27 (inactive) | -0.353 | 1.33 (inactive) | 0.212 (inactive) | -1.43 (inactive) | -0.678 (inactive) | 0.696 | 1.46 (inactive) | 0.42 (inactive) | 2.13
CN1C(=O)C2C=CC(C(O)c3cc(C(F)(F)F)cc(C(F)(F)F)c3)N(N3CCCCC3)C2C1=O (stereo not given) | 0.209 | 0.401 (inactive) | -0.15 (inactive) | 0.44 (inactive) | -0.411 (inactive) | -0.0121 | 0.0047 | -0.083 | 0.502 | 0.035 | -0.78 (inactive) | 0.349 | 1.2 (inactive) | 0.968 (inactive) | 0.859 (inactive) | 0.999 (inactive) | -1.08 | 0.00363 (inactive) | -0.651 (inactive) | 1.01
O=C1NC(=O)C2C1C=CC(C(O)C(c1ccccc1)c1ccccc1)N2Nc1ccc(Cl)cc1Cl (stereo not given) | 0.223 | -1.78 (inactive) | -0.548 (inactive) | -0.14 (inactive) | 0.253 (inactive) | 1.23 | 0.102 | -0.614 | -0.0412 | -0.566 | -1.53 (inactive) | 0.42 | 8.4 (active) | 2.11 (inactive) | 0.537 (inactive) | 2.49 (inactive) | -1.02 | -0.421 (inactive) | -5.03 (inactive) | -2.4
O=C1OCCC=C[C@H]2OC34C=CCN(CCN5CCOCC5)C(=O)[C@H]3N(CCCCCCO)C(=O)[C@@H]4C12 (stereo not given in full) | -0.0312 | 0.18 (inactive) | -0.134 (inactive) | 1.55 (inactive) | 0.0231 (inactive) | -0.393 | -0.179 | 0.811 | -0.839 | 0.65 | 0.36 (inactive) | -0.286 | 0.683 (inactive) | 0.539 (inactive) | 0.835 (inactive) | 0.353 (inactive) | -0.156 | 0.658 (inactive) | -0.289 (inactive) | 1.67
COC(=O)[C@@]1(Cc2ccccc2)[C@H]2c3cc(C(=O)N4CCCC4)n(Cc4nc5ccccc5[nH]4)c3C[C@H]2CN1C(=O)c1ccccc1 | 0.0972 | -2.97 (inactive) | -0.509 (inactive) | 0.773 (inactive) | 1.46 (inactive) | 1.51 | 0.427 | 0.746 | 1.24 | -0.105 | -1.31 (inactive) | 1.06 | 3.2 (inactive) | 0.541 (inactive) | 2.65 (inactive) | 0.959 (inactive) | -0.25 | 0.311 (inactive) | -0.142 (inactive) | -3
NCCCCCNC(=O)[C@@H]1C[C@@H]2C(=O)NCC(=O)N2[C@@H]1c1ccc(O)cc1 | 0.892 | 0.104 (inactive) | -0.735 (inactive) | 0.557 (inactive) | 0.467 (inactive) | 1.2 | -0.0963 | 1.06 | 0.682 | 2.06 | -0.142 (inactive) | -0.0984 | 0.539 (inactive) | 0.115 (inactive) | -0.563 (inactive) | -0.0673 (inactive) | -0.47 | -0.354 (inactive) | -0.0757 (inactive) | 0.564
COCCCN1C(=O)[C@@]2(Cc3ccccc31)c1ccccc1C(=O)N(Cc1ccccc1C(F)(F)F)[C@H]2c1ccc(CO)cc1 | 0.16 | 0.287 (inactive) | -0.169 (inactive) | -0.581 (inactive) | 0.255 (inactive) | 0.147 | 0.331 | -0.0888 | -0.0875 | 0.498 | -0.125 (inactive) | -0.208 | 0.512 (inactive) | 0.635 (inactive) | -0.101 (inactive) | 0.427 (inactive) | 0.0136 | -0.767 (inactive) | -0.607 (inactive) | 0.77
C=C(CCCC)/C(=C/C[C@@H](OC(C)=O)c1ccccc1OCCO)c1cnc2ccccc2c1 | 0.0953 | -1.6 (inactive) | -0.131 (inactive) | 2.02 (inactive) | -0.185 (inactive) | -0.0227 | -0.0736 | 1.11 | -0.438 | 1.02 | -0.19 (inactive) | 0.082 | 21.1 (active) | 4.29 (inactive) | 1.96 (inactive) | 1.39 (inactive) | 0.132 | -1.87 (inactive) | -1.61 (inactive) | -1.79
